NadD inh = inhibitors of S. aureus NadD, primary screen, biochemical, colorimetric, uHTS; AID 602399, 2012; actives 0.78% (n = 360,000); inhibition, % at 20 µM; purified NadD enzyme, colorimetric absorbance read-out; Nicotinate-nucleotide adenylyltransferase NadD (Staphylococcus aureus N315); in the data active = inhibition above about 26%
FAS-TE inh = FAS thioesterase domain inhibitors, primary screen, biochemical, fluorescence intensity, uHTS. Fatty acid synthase (Homo sapiens), P49327. recombinant FAS-TE, OMFH fluorogenic substrate, fluorescence endpoint. inhibition, % at 15 µM. actives 0.67% (n = 360,000). AID 602261, 2012;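 active = compounds whose normalised, plate-corrected inhibition of enzyme fluorescence in the single-dose primary screen is 50% or more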;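 also: 0% = DMSO with enzyme and 100% = substrate without enzyme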
Target sequence (P49327 whole entry, looked up, the tested form may be a part): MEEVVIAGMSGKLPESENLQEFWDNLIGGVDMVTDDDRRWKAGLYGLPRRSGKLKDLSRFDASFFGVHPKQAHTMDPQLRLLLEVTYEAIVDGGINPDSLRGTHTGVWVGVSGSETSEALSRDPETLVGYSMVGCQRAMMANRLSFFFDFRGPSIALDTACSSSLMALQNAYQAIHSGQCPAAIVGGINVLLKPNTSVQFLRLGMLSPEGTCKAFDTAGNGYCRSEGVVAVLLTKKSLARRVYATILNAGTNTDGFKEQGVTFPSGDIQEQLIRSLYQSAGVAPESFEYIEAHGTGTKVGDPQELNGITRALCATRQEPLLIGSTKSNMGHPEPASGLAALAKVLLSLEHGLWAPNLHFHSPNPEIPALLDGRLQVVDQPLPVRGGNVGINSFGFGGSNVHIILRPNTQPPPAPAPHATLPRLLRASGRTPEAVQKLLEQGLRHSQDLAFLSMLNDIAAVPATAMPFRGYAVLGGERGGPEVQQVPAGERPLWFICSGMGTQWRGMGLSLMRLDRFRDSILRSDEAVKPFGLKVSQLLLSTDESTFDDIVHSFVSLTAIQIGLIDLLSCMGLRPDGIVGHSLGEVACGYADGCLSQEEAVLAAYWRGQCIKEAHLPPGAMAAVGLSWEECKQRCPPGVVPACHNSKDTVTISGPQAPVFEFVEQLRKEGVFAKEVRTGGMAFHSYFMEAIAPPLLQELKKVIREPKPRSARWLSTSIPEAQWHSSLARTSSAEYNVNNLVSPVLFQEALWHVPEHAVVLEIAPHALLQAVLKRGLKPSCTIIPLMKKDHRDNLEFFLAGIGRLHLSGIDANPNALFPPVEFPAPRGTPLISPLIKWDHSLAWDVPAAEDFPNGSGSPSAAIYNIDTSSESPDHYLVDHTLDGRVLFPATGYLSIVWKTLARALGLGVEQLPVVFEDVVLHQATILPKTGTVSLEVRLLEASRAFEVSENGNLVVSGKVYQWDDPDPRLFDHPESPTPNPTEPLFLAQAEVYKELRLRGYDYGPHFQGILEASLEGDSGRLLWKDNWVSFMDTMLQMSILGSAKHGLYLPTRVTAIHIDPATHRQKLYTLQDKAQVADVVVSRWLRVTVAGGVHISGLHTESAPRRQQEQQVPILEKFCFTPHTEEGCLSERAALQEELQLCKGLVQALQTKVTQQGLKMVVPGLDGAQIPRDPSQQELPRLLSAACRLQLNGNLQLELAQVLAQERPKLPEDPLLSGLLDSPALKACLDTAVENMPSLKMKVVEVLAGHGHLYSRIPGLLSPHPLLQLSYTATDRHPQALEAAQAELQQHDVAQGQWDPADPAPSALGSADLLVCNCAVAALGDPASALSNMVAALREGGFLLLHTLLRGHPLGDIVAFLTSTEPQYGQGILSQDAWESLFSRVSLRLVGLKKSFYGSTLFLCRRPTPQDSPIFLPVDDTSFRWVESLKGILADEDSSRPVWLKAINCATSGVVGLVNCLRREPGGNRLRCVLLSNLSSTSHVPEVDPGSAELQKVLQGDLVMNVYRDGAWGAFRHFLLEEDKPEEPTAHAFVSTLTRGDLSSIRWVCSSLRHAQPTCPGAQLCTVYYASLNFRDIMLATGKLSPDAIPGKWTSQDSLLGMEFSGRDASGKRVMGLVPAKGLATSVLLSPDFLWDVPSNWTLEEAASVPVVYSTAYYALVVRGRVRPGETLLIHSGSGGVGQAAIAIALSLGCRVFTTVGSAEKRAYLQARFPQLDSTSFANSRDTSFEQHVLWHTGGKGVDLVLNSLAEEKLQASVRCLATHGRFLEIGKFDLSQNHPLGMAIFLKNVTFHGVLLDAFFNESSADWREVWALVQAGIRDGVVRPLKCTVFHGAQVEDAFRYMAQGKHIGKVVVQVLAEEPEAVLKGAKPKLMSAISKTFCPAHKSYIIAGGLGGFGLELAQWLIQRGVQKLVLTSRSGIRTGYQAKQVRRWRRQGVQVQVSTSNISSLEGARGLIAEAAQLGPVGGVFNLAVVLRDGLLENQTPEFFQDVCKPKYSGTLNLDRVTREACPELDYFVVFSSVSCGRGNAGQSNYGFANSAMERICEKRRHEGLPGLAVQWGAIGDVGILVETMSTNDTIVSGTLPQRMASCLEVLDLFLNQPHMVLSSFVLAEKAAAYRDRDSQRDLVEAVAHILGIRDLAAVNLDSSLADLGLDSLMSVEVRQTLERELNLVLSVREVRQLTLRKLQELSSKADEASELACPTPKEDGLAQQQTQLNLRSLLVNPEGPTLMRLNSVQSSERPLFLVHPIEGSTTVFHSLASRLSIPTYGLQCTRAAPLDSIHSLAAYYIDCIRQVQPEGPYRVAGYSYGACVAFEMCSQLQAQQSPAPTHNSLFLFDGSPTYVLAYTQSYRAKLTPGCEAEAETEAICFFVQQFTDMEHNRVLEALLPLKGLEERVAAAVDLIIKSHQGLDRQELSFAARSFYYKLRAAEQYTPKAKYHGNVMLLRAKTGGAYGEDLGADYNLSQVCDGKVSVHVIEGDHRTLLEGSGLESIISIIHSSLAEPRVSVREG
NR3A LBD binder = binders of NR3A ligand-binding domain, primary screen, biophysical, differential scanning fluorimetry, uHTS. Glutamate receptor ionotropic, NMDA 3A (GRIN3A) ligand-binding domain. NR3A LBD differential scanning fluorimetry, Tm shift; 0% = protein alone, 100% = glycine-bound protein. Tm shift relative to glycine control, % at 25 µM. actives 2.5% (n = 340,000);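 active = melting temperature shift of at least 10% of the positive control shift, at one fixed dose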
rCAG RNA binder = binders of r(CAG) RNA repeats, primary screen, biochemical, fluorescence | r(CAG) RNA repeat, TO-PRO-1 dye displacement fluorescence | actives 1.3% (n = 370,000) | inhibition, % at 3 µM;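 active = inhibition above the plate cutoff, the mean of all test compounds on that plate plus 3 SD, cut at about 35% in these data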;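 also: 0% = DMSO alone and 100% = 100 µM mitoxantrone as full dye displacement; higher means more dye released from RNA so lower well fluorescence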
Starred values were filed as active, the others as inactive; . = no result shown. Compounds with a hit are over-represented: about 4.3% of the library has one in this group of screens.

SMILES	NadD inh	FAS-TE inh	NR3A LBD binder	rCAG RNA binder
COc1ccc(/C=N/N=C2/NC(=O)C(CC(=O)O)S2)cc1OCc1ccccc1Cl (stereo unspecified)	7.5	-9.2	0.3	22.3
Oc1cccc(-c2nc3c4c(ncn3n2)-c2ccccc2CC42CCCC2)c1	6.4	29.0	37.0*	14.3
Nc1cc(C(=O)O)c(N)c2c1C(=O)c1ccccc1C2=O	-1.3	-11.5	-3.7	.
C/C(=N\NC(=O)c1nnn(-c2nonc2N)c1CN(C)c1ccccc1)c1ccc(O)cc1	6.0	2.0	6.4	3.9
COc1ccc(CCNC(=O)c2ccc3nc(-c4ccco4)c(-c4ccco4)nc3c2)cc1OC	46.7*	3.4	-5.1	.
C#CCN1C(=O)[C@]2(NCCc3c2[nH]c2ccc(OC)cc32)c2cc(F)ccc21	.	.	.	1.5
O=C(Nc1ccc(O)cc1)c1ccc2c(c1)C(=O)N(Cc1ccccc1)C2=O	1.7	-19.8	-1.7	8.9
c1ccc(-c2cc3ccccc3[nH]2)cc1	-2.7	18.3	0.6	3.0
CN(C)S(=O)(=O)c1cccc(-c2nn(-c3ccccc3)cc2/C=C(/C#N)C(=O)NCc2ccco2)c1	6.7	31.2	15.5*	2.4
O=C(Nc1ccc(OCC(F)(F)C(F)F)c(C(F)(F)F)c1)c1ccc(Cl)cc1	-8.2	37.9	31.5*	6.8
CC(=O)N1CC[n+]2c(-c3ccc(Cl)cc3)csc21	-0.5	-139.9	19.9*	5.8
O=C(CN1CCN(c2nc(-c3ccccc3)cs2)CC1)Nc1ccc(Cl)c(Cl)c1	.	.	.	4.0
CCc1ccc2nc(N3C(=O)C(O)=C(C(=O)c4ccco4)C3c3cccs3)sc2c1 (stereo unspecified)	17.4	12.5	-7.7	.
Fc1ccccc1-c1ccc(/C=N/Nc2nc3ccccc3[nH]2)o1	12.3	-42.7	21.2*	17.8
Cc1cc(SCC(=O)Nc2ccc(O)cc2)n2ncc(-c3ccccc3)c2n1	7.5	7.3	27.3*	33.1
O=C(/C=C/c1ccccc1)NC(NC(=S)Nc1cccc(O)c1)C(Cl)(Cl)Cl (stereo unspecified)	-0.9	15.3	20.6*	23.8
CCOC(=O)[C@]12CCCC=C1N(CCCOC)C(=O)[C@@H]2CC(=O)NCc1ccc(C)o1	.	.	.	-1.7
COc1cc(NS(=O)(=O)c2ccc(NC(=O)c3ccc(F)cc3)cc2)ncn1	-3.1	-4.8	12.6*	4.1
Cc1cc(C)c2ccc(Cl)cc2n1	2.0	-4.0	-2.0	1.3
FC(F)(F)c1cccc(Cn2ccc3ccc(-c4ccc5ccn(Cc6cccc(C(F)(F)F)c6)c5c4)cc32)c1	.	.	.	10.7
COc1ccc(OCc2nc3ccc(S(=O)(=O)Nc4ccccc4Cl)cc3[nH]2)cc1	0.2	-2.6	-5.2	14.1
Cc1cc([N+](=O)[O-])nn1CCCC(=O)Nc1sc2c(c1C(N)=O)CCCC2	-1.1	-1.7	16.8*	-2.5
O=c1[nH]c2ccc(S(=O)(=O)N3CCN(Cc4ccccc4)CC3)cc2[nH]c1=O	-4.8	-9.5	11.1*	.
COc1ccc([N+](=O)[O-])cc1NC(=O)c1ccc(C)o1	-2.7	12.5	-0.1	6.0
OC(c1ccccc1)(c1ccccc1)C1CCN(CCCOc2ccncc2)CC1	.	.	.	0.6
SMILES	NadD inh	FAS-TE inh	NR3A LBD binder	rCAG RNA binder
Cc1ccc(-c2nnc(SCC(=O)Nc3ccc(F)cc3F)n2Cc2ccco2)cc1	.	.	.	6.7
O=C(CSc1nc(-c2ccccc2)nc2c1Cc1ccccc1O2)Nc1ccc(C(=O)O)cc1	18.7	4.8	31.6*	4.0
Cc1ccc(S(=O)(=O)N2CCCCC2)cc1NC(=O)COC(=O)C1CC2C=CC1C2 (stereo unspecified)	-7.2	3.4	10.3*	-4.6
COc1ccc(S(=O)(=O)Nc2ccc(F)c(F)c2)cc1Cl	-5.7	7.5	-2.7	12.8
O=C(O)c1cccc(NC(=O)c2cn(-c3ccccc3)nc2-c2ccncc2)c1	.	.	0.1	14.5
C[C@@H]1ON(C)[C@H]2C[C@H]3c4[nH]c5cccc(-c6ccccc6)c5c4CCN3C[C@@H]12	.	.	.	6.7
CS(=O)(=O)Nc1ccc(C(=O)Nc2ccc3ccccc3c2)cc1	-3.2	-3.4	30.8*	9.0
CCc1cccc2c(C(=O)COC(=O)c3ccc(O)cc3)c[nH]c12	1.1	-6.3	14.9*	18.1
COCCCN1C(=O)[C@H](CC(=O)N2CCOCC2)[C@]2(C(=O)OC)CCCCC=C12	.	.	.	0.4
CCOc1cc(/C=C2\C(=N)N3N=C(C)SC3=NC2=O)ccc1OCCOc1cccc(OC)c1	44.5*	2.0	-0.9	20.3
COc1ccc(-c2cn(CCc3c[nH]c4ccccc34)nn2)cc1	-1.3	9.2	19.4*	-3.1
Cc1ccccc1N=Nc1c(C)[nH]n(C(N)=S)c1=O	6.0	-0.9	-5.0	8.4
COCCNC(=S)N(C)[C@H]1C[C@H]2c3[nH]c4ccccc4c3CCN2C(=O)[C@H]1[C@H](C)O	.	.	.	5.8
O=C(Nc1cc(S(=O)(=O)Nc2ccc(Cl)cc2)ccc1N1CCCCC1)c1ccc(F)cc1	15.4	32.6	24.6*	4.7
Clc1ccc2c(SCC3CO3)c3ccccc3nc2c1 (stereo unspecified)	-3.4	36.7	12.6*	1.6
CC1=NNC(=O)C1CC(=O)N/N=C/C(C)=C/c1ccccc1 (stereo unspecified)	3.4	-7.9	-1.9	1.7
O=C(N[C@@H](Cc1cccnc1)C(=O)N1CCC[C@H]1C(=O)NCc1ccccc1)c1ccccc1	.	.	.	0.3
Cc1cccc(NC(=O)Nc2ccc3c(c2)CCC3)c1	1.0	9.0	15.6*	3.7
O=C(NCC1COc2ccccc2O1)c1ccc(NC(=O)C(Cl)Cl)cc1 (stereo unspecified)	.	.	.	4.0
CCCCCCCCN1C(=O)[C@@H](CC(=O)NCCCOC)C[C@@]2(C(=O)OC)C1=C[C@H](C1CCCC1)O[C@@H]2C	.	.	.	5.8
Cc1ccc(S(=O)(=O)N(C)CC(=O)O/N=C(\N)c2ccc([N+](=O)[O-])cc2)cc1	-3.6	15.7	21.3*	-0.5
NNc1nc2c(F)cccc2s1	-4.3	-8.0	-3.8	33.0
Cc1ccc(C(=O)NC(=S)Nc2ccc(NC(=O)c3cccc(Cl)c3)cc2)cc1	1.4	0.4	34.5*	3.9
CN(C)c1ccc(NC(=O)Nc2ccc3snnc3c2)cc1	-3.1	-2.9	35.9*	7.5
N#CCC[C@H]1CC[C@]2(CCCN(c3ccccc3)C2)O1	.	.	.	-0.2
SMILES	NadD inh	FAS-TE inh	NR3A LBD binder	rCAG RNA binder
COc1ccc(NC(=O)/C=C/c2cccc(C(F)(F)F)c2)cn1	-2.6	4.1	11.4*	-0.9
CC(=O)Nc1ccc(N2S(=O)(=O)c3ccccc3S2(=O)=O)cc1	1.6	-10.1	11.0*	3.7
CCCN1CCCCC(NC(=O)c2ccccc2C)C1=O (stereo unspecified)	.	.	.	1.2
COc1cc(-c2cc(-c3ccc(O)cc3)nc(N)c2C#N)ccc1O	-6.5	-0.4	-22.8	5.6
Cc1ccc(S(=O)(=O)/N=C(\N)Nc2nc(C)c3ccccc3n2)cc1	-2.8	12.0	-2.1	17.6
O=C(Nc1nnc(CSCc2ccc(Cl)cc2)s1)c1cccc([N+](=O)[O-])c1	-1.1	42.2	19.1*	4.0
CCCn1cc(CCC(=O)Nc2ccc(Oc3cccnc3)cc2)c2ccccc21	.	.	.	3.8

Screening results: PubChem BioAssay, several laboratories
